Each structure is given as a SMILES string.

This test concerns the target Hexose transporter 1 (Plasmodium falciparum) (UniProt O97467). Put plainly: ST_JUDE_LEISH: Cytotoxicity at 2uM final concentration against transgenic Leishmania Mexicana promastigotes LmPfHT that are glucose transport deficient and complemented with the Plasmodium falciparum hexose transporter. Activity is measured by DNA content using SYBR green in vitro. It counts as functional.
As to `Cc1cccc(-c2ccc(NC(=O)C3CCN(Cc4cccc(O)c4)CC3)cc2)c1`, the inhibition – broadly, the drop in the measured response relative to a control, in per cent – came to 1.99%.
On to `O=C(Nc1cccc(C(F)(F)F)c1)c1cccc2nc(C(F)(F)F)[nH]c12`, for which the inhibition was found to be 24.2%.
As to `O=C(c1csc(-c2cccnc2)n1)N1CCc2cc3nccc(N4CCN5CCC[C@H]5C4)c3cc21`, the inhibition stood at 8.81%.
On to `Cc1nnnn1-c1ccc(C(=O)N2CCC3(CC2)CN(Cc2ccc(Cl)c(Cl)c2)C(=O)O3)cc1`, for which the inhibition was found to be 8.51%.
Take `CCCCCCn1ccc2c3c(N)nc(N)nc3ccc21`: the inhibition was 101%.
Regarding `Clc1ccc(Cn2nc(Br)nc2Br)c(Cl)c1`, the inhibition is -1.03%.
The value for `Cc1cc(N[C@@H](Cc2ccccc2)C(=O)NCCc2ccccc2)nc(NCC2CCCCC2)n1` was 3.86%; that for `Cc1cccc2nc(-c3ccc(-c4ccc(CN5CCCCC5)cc4)s3)[nH]c12` was 2.36%; that for `COc1ccccc1CCNc1nc(C)cc(NCCC(=O)NCCOc2ccccc2)n1` was 7.33%.
For the molecule `CCCCCCN1CCCN(Cc2ccc(C(=O)Nc3ccc(Cl)cc3)cc2)CC1`, the inhibition is 13.8%.
As to `Cn1cnc(CCNC(=O)c2ccc(-c3cccc(-c4nc5cc(C(F)(F)F)ccc5[nH]4)c3)cc2)c1`, the inhibition amounted to 4.43%.
Take `O=C(/C=C/c1ccc(Cl)c(Cl)c1)NCCCCCN1CCC(NC(=O)Nc2cccc(F)c2)CC1`: the inhibition was found to be 1.97%.
Take `C=CC[C@@H](C(=O)OCC)[C@@H]1[C@@H](N(CC=C)C(=O)OC(C)(C)C)CCN1C(=O)OCc1ccccc1`: the inhibition amounted to 1.22%.
Regarding `CCN(CC)CCN(Cc1ccc(-c2ccc(C(F)(F)F)cc2)cc1)C(=O)Cn1c(CCc2cccc(F)c2F)cc(=O)c(C)c1C`, the inhibition amounted to 8.35%.
The figure for `CC(=O)Nc1nc(C(=O)Nc2cccc(-c3ccc(-c4nc5cccc(C)c5[nH]4)cc3)c2)cs1` is 7.51%.

For the origin of these results see ChEMBL document CHEMBL3433997, “St. Jude Leishmania screening dataset” (2016).
